Active and inactive are the calls of the source.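 Rule for the calls, unless noted: active = viability at or below 10% of carrier control in both of two separate runs; inconclusive = viability at or below 10% in only one of the two runs; inactive = the rest.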
Columns and labels:
[1] = reducers of endogenous Her2 protein level, primary screen, SKBR3 breast tumor cells, AlphaScreen, ATP viability (AID 461;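 active = Her2 level under about 52% in both replicate screens, with viability over 70% of control, limit read from the data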;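 for Her2 level: lower value means less Her2 protein in the cells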;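 for viability: percent of carrier control wells set as 100% viability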); details: 18-24 h, measured here: SKBR3 viability, ATP luminescence, at 10 µM
[2] = target: Receptor tyrosine-protein kinase erbB-2 (Homo sapiens) (UniProt P04626); assay: as above; details: 18-24 h, at 10 µM, stronger effect = lower value
[3] = SK-BR-3 cell growth inhibitors, pilot screen, 24 h, human (AID 572); details: SK-BR-3 viability, CellTiter-Glo luminescence, at 10 µM, stronger effect = lower value;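 note: compound exposure lasted between 18 and 24 h rather than exactly 24 h; 100% = carrier-treated control wells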
[4] = HUVEC growth inhibition – cell-based, human, primary screen (AID 575;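 active = viability at or below 30% in both replicate assays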;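 note: 100% = median of untreated cell wells with 0.1% DMSO on each plate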); details: HUVEC proliferation, CellTiter-Glo luminescence, 72 h; at 10 µM; stronger effect = lower value
[5] = reversal of MRP1-mediated doxorubicin resistance, pilot screen, H69AR cells, doxorubicin co-treatment (AID 601;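 active = viability loss from added drug above about 55%, and viability with drug at most 40%, in both replicates, limit read from the data, passing the limit was not always enough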); details: CellTiter-Glo, 72 h, at 10 µM; for differential viability (reversal): stronger effect = higher value
[6] = 384-well plate pilot, post-Golgi transport modulator project, inhibition of yeast transport mutant growth (AID 636; in the data active = inhibition above about 31%); details: absorbance 615 nm, about 18 h, stronger effect = higher value
[7] = growth suppression of yeast trafficking mutant, preliminary HTS, modulators of trafficking downstream of Golgi apparatus project, 1536-format plate, OD 615 nm (AID 637; in the data active = inhibition above about 30%); details: yeast transport mutant growth, absorbance 615 nm, 18 h; stronger effect = higher value
[8] = H69AR cells + 2 uM doxorubicin, measured here: viability with 2 uM doxorubicin, stronger effect = lower value
[9] = H69AR cells, compound alone cytotoxicity

Chain of Receptor tyrosine-protein kinase erbB-2 (Homo sapiens) (P04626 whole entry, looked up): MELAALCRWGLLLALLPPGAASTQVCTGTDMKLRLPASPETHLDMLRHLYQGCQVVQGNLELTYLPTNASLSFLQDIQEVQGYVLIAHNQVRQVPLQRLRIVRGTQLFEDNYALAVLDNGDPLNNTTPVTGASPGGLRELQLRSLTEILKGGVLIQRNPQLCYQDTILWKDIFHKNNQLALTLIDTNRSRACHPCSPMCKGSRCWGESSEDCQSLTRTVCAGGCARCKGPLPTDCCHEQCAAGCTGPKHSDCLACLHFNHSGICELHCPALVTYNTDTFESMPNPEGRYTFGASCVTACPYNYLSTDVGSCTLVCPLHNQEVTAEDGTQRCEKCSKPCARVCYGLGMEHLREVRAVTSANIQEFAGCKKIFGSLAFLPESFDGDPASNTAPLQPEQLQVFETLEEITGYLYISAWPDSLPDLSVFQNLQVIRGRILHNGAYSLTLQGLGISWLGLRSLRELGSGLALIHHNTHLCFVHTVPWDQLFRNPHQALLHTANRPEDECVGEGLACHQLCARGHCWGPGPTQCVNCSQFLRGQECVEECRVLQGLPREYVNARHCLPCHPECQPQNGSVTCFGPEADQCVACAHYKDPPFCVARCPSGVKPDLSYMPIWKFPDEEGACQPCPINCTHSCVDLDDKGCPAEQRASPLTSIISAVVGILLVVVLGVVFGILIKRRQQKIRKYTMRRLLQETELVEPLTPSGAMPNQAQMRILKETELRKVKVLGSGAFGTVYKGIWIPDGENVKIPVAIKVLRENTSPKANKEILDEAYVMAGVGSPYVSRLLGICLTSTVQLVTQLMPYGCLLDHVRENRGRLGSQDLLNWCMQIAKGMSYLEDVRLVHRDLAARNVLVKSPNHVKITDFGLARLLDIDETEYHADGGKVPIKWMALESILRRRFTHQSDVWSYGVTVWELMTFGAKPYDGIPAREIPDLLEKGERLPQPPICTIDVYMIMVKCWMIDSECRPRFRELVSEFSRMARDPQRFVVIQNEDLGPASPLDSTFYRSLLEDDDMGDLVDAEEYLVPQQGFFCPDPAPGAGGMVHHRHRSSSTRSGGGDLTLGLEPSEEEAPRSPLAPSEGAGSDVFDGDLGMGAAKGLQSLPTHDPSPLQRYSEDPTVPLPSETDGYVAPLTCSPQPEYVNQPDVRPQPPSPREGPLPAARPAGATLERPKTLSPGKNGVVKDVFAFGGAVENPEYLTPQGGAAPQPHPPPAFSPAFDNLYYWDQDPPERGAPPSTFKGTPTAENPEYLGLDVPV

Compound	viability [1] [%]	Her2 level [2]	viability [3]	viability [4]	differential viability (reversal) ([5]; H69AR cells + 2 uM doxorubicin)	viability [5, 8] [%]	viability [5, 9] [%]	inhibition [6]	inhibition [7]
CCOC(=O)c1c(C)[nH]c(C(=O)COC(=O)c2ccc(F)c(S(=O)(=O)N3CCOCC3)c2)c1C	88.5	79.5% (inactive)	88.5% (inactive)	62.4% (inactive)	11.4% (inactive)	52.5	63.9	-5.47% (inactive)	-1.97% (inactive)
N#CC1=C(SCC(=O)NC23CC4CC(CC(C4)C2)C3)NC(=O)C(C#N)C12CCCCC2 (configuration not stated)	74	76% (inactive)	74% (inactive)	54.1% (inactive)	-5.21% (inactive)	41	35.8	-5.48% (inactive)	-5.4% (inactive)
Cc1cccc(N2CCN(C(=O)c3ccc(NS(=O)(=O)c4c(C)noc4C)cc3)CC2)c1C	98	106% (inactive)	98% (inactive)	68.2% (inactive)	13.6% (inactive)	46.2	59.8	-3.68% (inactive)	2% (inactive)
CCCCCCc1ccc(-c2ncc(N)cn2)cc1	97	90.5% (inactive)	97% (inactive)	7.73% (active)	-5.17% (inactive)	61.9	56.7	-1.47% (inactive)	0.32% (inactive)
Cc1ccccc1OCCCN1C(=O)C(=O)c2cccc(C)c21	106	72% (inactive)	106% (inactive)	77.7% (inactive)	-16.4% (inactive)	49.4	33	2.56% (inactive)	-1.33% (inactive)
Cc1ccc(NC(=O)c2oc3ccc(S(=O)(=O)N4CCOCC4)cc3c2C)cc1C	91	83.5% (inactive)	91% (inactive)	51.6% (inactive)	-5.16% (inactive)	48.6	43.4	-5.26% (inactive)	2.54% (inactive)
CCOC(=O)c1nnc2cc(-c3ccc(Br)cc3)nn2c1C	76.5	93.5% (inactive)	76.5% (inactive)	70.3% (inactive)	6.1% (inactive)	43.6	49.7	4.55% (inactive)	-5.24% (inactive)
CCOC(=O)c1sc(NC(=O)c2c(C)nn(Cc3ccccc3)c2C)cc1C	82.5	90.5% (inactive)	82.5% (inactive)	44.6% (inactive)	-8.76% (inactive)	46.8	38.1	-10% (inactive)	-4.92% (inactive)
CC(C)(C)c1cc(NC(=O)c2cc(F)c(F)c(F)c2F)no1	102	92% (inactive)	102% (inactive)	63.6% (inactive)	-20.6% (inactive)	70.8	50.2	2.08% (inactive)	-3.83% (inactive)
CCOC(=O)Cc1nnc2c(Nc3ccccc3F)nc3nonc3n12	108	95.5% (inactive)	108% (inactive)	36.9% (inactive)	-18.9% (inactive)	31.5	12.6	-3.9% (inactive)	-2.54% (inactive)
CCn1c(CNc2ccc(OC)cc2)nnc1SCC(=O)c1ccc(OC)cc1	110	91% (inactive)	110% (inactive)	68.8% (inactive)	-14.7% (inactive)	65.5	50.8	-3.64% (inactive)	0.33% (inactive)
Cc1ccc(C)c(-c2nc3ccc(N)cc3[nH]2)c1	122	101% (inactive)	122% (inactive)	68.3% (inactive)	-15.6% (inactive)	68.3	52.8	-6.35% (inactive)	5.67% (inactive)
C=CCn1c(N)c(C(=O)OC(C)(C)C)c2nc3ccccc3nc21	102	90.5% (inactive)	102% (inactive)	70.5% (inactive)	-15.9% (inactive)	66.7	50.8	0.66% (inactive)	1.94% (inactive)
CCOc1cccc(-n2nnnc2-c2ccc(OC)cc2)c1	107	90% (inactive)	107% (inactive)	49.9% (inactive)	-47.9% (inactive)	60.4	12.5	-1.04% (inactive)	-4.6% (inactive)
CCOC(=O)c1oc2ccccc2c1NC(=O)c1cccc(OC)c1OC	96.5	100% (inactive)	96.5% (inactive)	51% (inactive)	-68.6% (inactive)	88.2	19.6	-2.99% (inactive)	-2.22% (inactive)
O=C(c1cc(-c2ccco2)nn1-c1cccc(Cl)c1)N1CCCCC1	111	84.5% (inactive)	111% (inactive)	95% (inactive)	-25.9% (inactive)	79.2	53.3	-2.24% (inactive)	-1.94% (inactive)
COc1ccccc1-c1c(C)nn2c(N3CCC4(CC3)OCCO4)cc(C)nc12	90	89% (inactive)	90% (inactive)	99.3% (inactive)	30.6% (inactive)	29.3	60	-1.05% (inactive)	-2.42% (inactive)

Compound	viability [1] [%]	Her2 level [2]	viability [3]	viability [4]	differential viability (reversal) ([5]; H69AR cells + 2 uM doxorubicin)	viability [5, 8] [%]	viability [5, 9] [%]	inhibition [6]	inhibition [7]
Cc1cc(C)c2c(n1)nn1c(N3CCN(c4ccccc4C)CC3)cc(C)nc21	73.5	95.5% (inactive)	73.5% (inactive)	92.4% (inactive)	-0.53% (inactive)	73.6	73.1	1.18% (inactive)	6.73% (inactive)
CCCCCSc1nc2c(cnn2-c2ccccc2)c(=O)[nH]1	99	93.5% (inactive)	99% (inactive)	45.2% (inactive)	-3.82% (inactive)	50.1	46.3	-5.26% (inactive)	-0.17% (inactive)
C=CCn1c(COc2ccc(Cl)cc2)nnc1SCC(=O)N1CC(=O)Nc2ccccc21	92	76.5% (inactive)	92% (inactive)	65.5% (inactive)	-10.9% (inactive)	73.5	62.7	-5.2% (inactive)	-3.02% (inactive)
N#C/C(C(=O)NCc1ccco1)=C1/SC(Cc2ccc(F)cc2)C(=O)N1c1ccccc1 (configuration not stated)	112	84% (inactive)	112% (inactive)	88.3% (inactive)	-10.3% (inactive)	58.3	48	-3.68% (inactive)	-1.64% (inactive)
c1ccc2c(-c3nc(C4CCCCC4)no3)cc(-c3ccncc3)nc2c1	72.5	69% (inactive)	72.5% (inactive)	66.6% (inactive)	-5.85% (inactive)	49.4	43.6	45.3% (active)	8.23% (inactive)
Cc1ccccc1OCC(O)CN (configuration not stated)	74	90% (inactive)	74% (inactive)	15.3% (active)	-5.69% (inactive)	25	19.3	3.64% (inactive)	-6.03% (inactive)
COc1ccc(N2C(=O)C(Cl)=C(Nc3c(C)n(C)n(-c4ccccc4)c3=O)C2=O)cc1	94	68% (inactive)	94% (inactive)	81.1% (inactive)	10% (inactive)	35.3	45.3	-1.71% (inactive)	-6.03% (inactive)
CCOc1ccc2nc(NC(=O)C3CCCN(S(=O)(=O)c4c(C)noc4C)C3)sc2c1 (configuration not stated)	124	74% (inactive)	124% (inactive)	49.7% (inactive)	-23.4% (inactive)	71.2	47.9	6.28% (inactive)	7.5% (inactive)
CC(=O)N1CCN(c2ccc(NC(=O)c3ccc(C(C)(C)C)cc3)cc2)CC1	74.5	94% (inactive)	74.5% (inactive)	38.7% (inactive)	-12.4% (inactive)	56.6	44.2	-6.08% (inactive)	-11.3% (inactive)
N#CC(C(=O)C1CCCCC1)c1nc2ccccc2[nH]1 (configuration not stated)	91.5	89.5% (inactive)	91.5% (inactive)	82% (inactive)	-19.9% (inactive)	76.1	56.1	0.66% (inactive)	20.6% (inactive)
CC(=O)c1ccccc1Oc1nc(CN2CCOCC2)nc2scc(-c3cccs3)c12	87.5	79% (inactive)	87.5% (inactive)	73.3% (inactive)	32.8% (inactive)	17.1	49.9	-8.24% (inactive)	2.46% (inactive)
O=C(Nc1sc2c(c1C(=O)NCc1ccco1)CCCC2)c1ccc2c(c1)OCO2	89.5	92.5% (inactive)	89.5% (inactive)	78.7% (inactive)	-11.3% (inactive)	72.7	61.4	1.22% (inactive)	-6.35% (inactive)
CC(C)C(=O)Nc1ccc(C(=O)NCc2cccnc2)cc1	107	108% (inactive)	107% (inactive)	118% (inactive)	-61.7% (inactive)	72.5	10.8	4.42% (inactive)	-7.14% (inactive)
CC1=C(C(=O)OC2CCCCC2)C(c2ccc(C)o2)C2=C(CC(C)(C)CC2=O)N1 (configuration not stated)	77.5	83% (inactive)	77.5% (inactive)	50.5% (inactive)	13.1% (inactive)	37.4	50.5	0.38% (inactive)	-7.83% (inactive)
N#Cc1c(N)nc(SCc2ccncc2)c(C#N)c1-c1cccs1	98.5	71% (inactive)	98.5% (inactive)	79% (inactive)	37.4% (inactive)	14.9	52.3	-0.53% (inactive)	7.74% (inactive)
C=C(C)COc1ccc(-c2nc(N)ncc2Oc2ccccc2OCC)c(O)c1	79	84.5% (inactive)	79% (inactive)	85.5% (inactive)	-12.4% (inactive)	51.6	39.1	-0.66% (inactive)	24.4% (inactive)

— PubChem BioAssay
